Measured values published in PubChem BioAssay (NCATS).
Where “and” joins values, the source holds several entries; their conditions need not be identical. Identical values can stand only once. Records with an inconclusive call do not appear. Where a call stands in place of a potency, no number is given. A number with no mark means an inactive call. Calls of active or inactive are those of the source. The call rests on the fitted dose curve; in most records, active means well fitted curve in the direction sought with a large enough effect; inconclusive means small, poorly fitted or top-dose-only effect, or another doubt; inactive means no such curve, though single readings can be large; an effect the other way counts as inactive or inconclusive. Where a SMILES comes first, the peptide text is derived from it. [ ]: non-standard residue; d: D form. pGlu = O=C1CC[C@@H](C(=O)O)N1; Thz = O=C(O)[C@@H]1CSCN1

Columns and labels:
CAOV3 = test: Primary qHTS to identify gynecologic anti-cancer compounds using libraries of approved drugs and bioactive compounds (AID 1345084); conditions: Gynecologic cancer cell panel viability, ATPlite luminescence, 48 h; series mostly up to 57.5 µM; further: nearly all actives have a fitted effect of over 55% in size
In short: (§1)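 Cells, 1,000 per well, plated 16 h, then exposed 48 h at 37 C to compounds. Viability by ATPlite luminescence after 15 min at room temperature.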

CASKI = test: as above; conditions: Gynecologic cancer cell panel viability, ATPlite luminescence, 48 h; series mostly up to 57.5 µM
In short: as §1

Es-2 = test: as above; conditions: Gynecologic cancer cell panel viability, ATPlite luminescence, 48 h; series mostly up to 57.5 µM
In short: as §1

HeLa = test: as above; conditions: Gynecologic cancer cell panel viability, ATPlite luminescence, 48 h; series mostly up to 57.5 µM
In short: as §1

Hek293T = test: as above; conditions: Gynecologic cancer cell panel viability, ATPlite luminescence, 48 h, control line for the selectivity index; series mostly up to 57.5 µM
In short: as §1

JEG-3 = test: as above; conditions: Gynecologic cancer cell panel viability, ATPlite luminescence, 48 h; series mostly up to 57.5 µM
In short: as §1

OV90 = test: as above; conditions: Gynecologic cancer cell panel viability, ATPlite luminescence, 48 h; series mostly up to 57.5 µM
In short: as §1

PA-1 = test: as above; conditions: Gynecologic cancer cell panel viability, ATPlite luminescence, 48 h; series mostly up to 57.5 µM
In short: as §1

SKOV3 = test: as above; conditions: Gynecologic cancer cell panel viability, ATPlite luminescence, 48 h; series mostly up to 57.5 µM
In short: as §1

Tov-21-G = test: as above; conditions: Gynecologic cancer cell panel viability, ATPlite luminescence, 48 h; series mostly up to 57.5 µM
In short: as §1

Tov112D = test: as above; conditions: Gynecologic cancer cell panel viability, ATPlite luminescence, 48 h; series mostly up to 57.5 µM
In short: as §1

[1] = Drug repurposing screens with cells derived from glioblastoma tumor samples (AID 1345199); conditions: GBM patient neurospheres viability, ATP luminescence, 48 h; further: nearly all actives have a fitted effect of over 40% in size; further: potency means the concentration at half of the fitted maximal effect
In short: (§2)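 Four patient lines of CD133+ GBM neurospheres were screened at several concentrations; hits were retested in those lines plus three slower-growing GBM lines, using 48-hour treatment and ATP-based viability.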

astro = test: as above; conditions: viability, ATP luminescence, 48 h; series mostly up to 45.9 µM
In short: as §2

[2] = at 45.9 µM (top of the series), tumour line B
[3] = at 45.9 µM (top of the series), tumour line D
[4] = at 46 µM (top of the series), tumour line A
[5] = at 46.1 µM (top of the series), tumour line C
[6] = at 20 µM (top of the series), tumour line C
[7] = at 21.2 µM (top of the series), tumour line B
[8] = at 21.2 µM (top of the series), tumour line D
[9] = at 21.3 µM (top of the series), tumour line A

CS(=O)(=O)c1ccc(-n2nc(C(F)(F)F)cc2-c2ccc(F)cc2)cc1
Potency (CAOV3): inactive | Potency (CASKI): inactive | Potency (Es-2): inactive | Potency (HeLa): inactive | Potency (Hek293T): inactive | Potency (JEG-3): inactive | Potency (OV90): inactive | Potency (PA-1): inactive | Potency (SKOV3): inactive | Potency (Tov-21-G): inactive | Potency (Tov112D): inactive

O=Cc1ccc(O)c(O)c1O
Potency (CAOV3): inactive | Potency (CASKI): inactive | Potency (Es-2): inactive | Potency (HeLa): inactive | Potency (Hek293T): inactive | Potency (JEG-3): inactive | Potency (OV90): inactive | Potency (PA-1): inactive | Potency (SKOV3): inactive | Potency (Tov-21-G): inactive | Potency (Tov112D): inactive

CCOC(=O)c1ccccc1O
Potency (CAOV3): inactive | Potency (CASKI): inactive | Potency (Es-2): inactive | Potency (HeLa): inactive | Potency (Hek293T): inactive | Potency (JEG-3): inactive | Potency (OV90): inactive | Potency (PA-1): inactive | Potency (SKOV3): inactive | Potency (Tov-21-G): inactive | Potency (Tov112D): inactive | activity, negative = cell killing [1, 2]: -4.37% and -22.2% | activity, negative = cell killing [1, 3]: -0.79% and -11.1% | activity, negative = cell killing [1, 4]: -24.1% | activity, negative = cell killing [1, 5]: -28.6% and -1.56% | Potency (astro): inactive

CCCCCCCCCCCCOCCO
Potency (CAOV3): inactive | Potency (CASKI): inactive | Potency (Es-2): inactive | Potency (HeLa): inactive | Potency (Hek293T): inactive | Potency (JEG-3): inactive | Potency (OV90): inactive | Potency (PA-1): inactive | Potency (SKOV3): inactive | Potency (Tov-21-G): inactive | Potency (Tov112D): inactive

CCCCCCOc1ccccc1C(N)=O
Potency (CAOV3): inactive | Potency (CASKI): inactive | Potency (Es-2): inactive | Potency (HeLa): inactive | Potency (Hek293T): inactive | Potency (JEG-3): inactive | Potency (OV90): inactive | Potency (PA-1): inactive | Potency (SKOV3): inactive | Potency (Tov-21-G): inactive | Potency (Tov112D): inactive | activity, negative = cell killing [1, 5]: -6.65% | Potency ([1]; tumour line A): 14.1 µM (active)

CC1(C)S[C@@H]2[C@H](NC(=O)[C@H](N)c3ccc(O)cc3)C(=O)N2[C@H]1C(=O)O
Potency (CAOV3): inactive | Potency (CASKI): inactive | Potency (Es-2): inactive | Potency (HeLa): inactive | Potency (Hek293T): inactive | Potency (JEG-3): inactive | Potency (OV90): inactive | Potency (PA-1): inactive | Potency (SKOV3): inactive | Potency (Tov-21-G): inactive | Potency (Tov112D): inactive | activity, negative = cell killing [1, 2]: 2.03% | activity, negative = cell killing [1, 3]: 3.17% | activity, negative = cell killing [1, 4]: -16.6% | activity, negative = cell killing [1, 5]: -0.658% | Potency (astro): inactive

O=C(CS)Nc1ccccc1
Potency (CAOV3): inactive | Potency (CASKI): inactive | Potency (Es-2): inactive | Potency (HeLa): inactive | Potency (Hek293T): inactive | Potency (JEG-3): inactive | Potency (OV90): inactive | Potency (PA-1): inactive | Potency (SKOV3): inactive | Potency (Tov-21-G): inactive | Potency (Tov112D): inactive | activity, negative = cell killing [1, 5]: -39.6% | Potency ([1]; tumour line D): 12.6 µM (active)

O=C1CC[C@@H](C(=O)N2CSC[C@H]2C(=O)O)N1 ([pGlu]-[Thz]-OH)
Potency (CAOV3): inactive | Potency (CASKI): inactive | Potency (Es-2): inactive | Potency (HeLa): inactive | Potency (Hek293T): inactive | Potency (JEG-3): inactive | Potency (OV90): inactive | Potency (PA-1): inactive | Potency (SKOV3): inactive | Potency (Tov-21-G): inactive | Potency (Tov112D): inactive | activity, negative = cell killing [1, 2]: -16.5% | activity, negative = cell killing [1, 3]: -0.509% | activity, negative = cell killing [1, 4]: -28.4% | activity, negative = cell killing [1, 5]: -18.5%

CC(C(=O)O)c1ccc(C(=O)c2cccs2)cc1 (stereo not given)
Potency (CAOV3): inactive | Potency (CASKI): inactive | Potency (Es-2): inactive | Potency (HeLa): inactive | Potency (Hek293T): inactive | Potency (JEG-3): inactive | Potency (OV90): inactive | Potency (PA-1): inactive | Potency (SKOV3): inactive | Potency (Tov-21-G): inactive | Potency (Tov112D): inactive | activity, negative = cell killing [1, 6]: 9.23% | activity, negative = cell killing [1, 7]: -14.5% | activity, negative = cell killing [1, 8]: -0.88% | activity, negative = cell killing [1, 9]: -13% | Potency (astro): inactive

CCCCCCCCCCCC(=O)[O][Sn]([CH2]CCC)([CH2]CCC)[O]C(=O)CCCCCCCCCCC
Potency (CAOV3): inactive | Potency (CASKI): inactive | Potency (Es-2): inactive | Potency (HeLa): inactive | Potency (Hek293T): inactive | Potency (JEG-3): inactive | Potency (OV90): inactive | Potency (PA-1): inactive | Potency (SKOV3): inactive | Potency (Tov-21-G): inactive | Potency (Tov112D): inactive | activity, negative = cell killing [1, 2]: -6.49% | activity, negative = cell killing [1, 3]: -3.33% | activity, negative = cell killing [1, 4]: -28.7% | activity, negative = cell killing [1, 5]: -3.83% | Potency (astro): inactive

Cc1c(Nc2ncccc2C(=O)O)cccc1C(F)(F)F
Potency (CAOV3): inactive | Potency (CASKI): inactive | Potency (Es-2): inactive | Potency (HeLa): inactive | Potency (Hek293T): inactive | Potency (JEG-3): inactive | Potency (OV90): inactive | Potency (PA-1): inactive | Potency (SKOV3): inactive | Potency (Tov-21-G): inactive | Potency (Tov112D): inactive | activity, negative = cell killing [1, 6]: -8.1% | activity, negative = cell killing [1, 7]: -18.2% | activity, negative = cell killing [1, 8]: -22.5%

CC(C(=O)O)c1ccc2c(c1)[nH]c1ccc(Cl)cc12 (stereo not given)
Potency (CAOV3): inactive | Potency (CASKI): inactive | Potency (Es-2): inactive | Potency (HeLa): inactive | Potency (Hek293T): inactive | Potency (JEG-3): inactive | Potency (OV90): inactive | Potency (PA-1): inactive | Potency (SKOV3): inactive | Potency (Tov-21-G): inactive | Potency (Tov112D): inactive | activity, negative = cell killing [1, 2]: -6.45% | activity, negative = cell killing [1, 3]: -15.7% | activity, negative = cell killing [1, 4]: -16.3% | activity, negative = cell killing [1, 5]: -19.6% | Potency (astro): inactive

Cc1c(N)c(=O)n(-c2ccccc2)n1C
Potency (CAOV3): inactive | Potency (CASKI): inactive | Potency (Es-2): inactive | Potency (HeLa): inactive | Potency (Hek293T): inactive | Potency (JEG-3): inactive | Potency (OV90): inactive | Potency (PA-1): inactive | Potency (SKOV3): inactive | Potency (Tov-21-G): inactive | Potency (Tov112D): inactive | activity, negative = cell killing [1, 6]: -1.09% | activity, negative = cell killing [1, 7]: -6% | activity, negative = cell killing [1, 8]: -16.4% | activity, negative = cell killing [1, 9]: -17.4% | Potency (astro): inactive

Cc1ccc(C(=O)c2ccc(CC(=O)O)n2C)cc1
Potency (CAOV3): inactive | Potency (CASKI): inactive | Potency (Es-2): inactive | Potency (HeLa): inactive | Potency (Hek293T): inactive | Potency (JEG-3): inactive | Potency (OV90): inactive | Potency (PA-1): inactive | Potency (SKOV3): inactive | Potency (Tov-21-G): inactive | Potency (Tov112D): inactive | activity, negative = cell killing [1, 6]: -5.11% | activity, negative = cell killing [1, 7]: -9.02% | activity, negative = cell killing [1, 8]: -3.08% | activity, negative = cell killing [1, 9]: -10.3% | Potency (astro): inactive
